Gli-Sufu antag = blocks Gli-Sufu signaling in a luciferase reporter; Sufu-KO-LIGHT fibroblasts, Gli luciferase reporter luminescence; 340,000 compounds, 0.74% hits; inhibition, % at 5 µM;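 active = inhibition above about 55%, limit read from the data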;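 note: 0% = DMSO-treated cells and 100% = wells with medium but no cells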
NR2F2 inh = NR2F2 (human) inhibition, primary screen. inhibition, % at 8.6 µM. AID 686940. 370,000 compounds, 0.7% hits. HEK293T NGFI-A luciferase reporter, luminescence;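 active = inhibition above a per-plate cutoff, mean inhibition of test wells between control levels plus 3 SD, cut at about 38% in these data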;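 note: cells cotransfected with COUP-TFII expression vector driving the NGFI-A reporter; 0% = median of COUP-TF2 test wells and 100% = reporter-only cells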
SRC2 inh = human SRC2 (NCOA2) inhibition; Q15596; HEK293 GAL4-SRC2 luciferase reporter, luminescence; inhibition, % at 9 µM; 370,000 compounds, 0.17% hits;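 active = inhibition above the mean inhibition of all tested compounds plus 3 SD, set per campaign, cut at about 52% in these data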;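 note: 0% = DMSO treated cells and 100% = cells given Gossypol at 36 µM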
NCOA1 inh = inhibitors of human steroid receptor coactivator 1 (SRC1); Q15788; HEK293 GAL4-SRC1 luciferase reporter, luminescence; inhibition, % at 3.6 µM; 360,000 compounds, 0.12% hits; AID 588354;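 active = inhibition above the campaign mean plus 3 SD, with each screening campaign given its own cutoff, cut at about 60% in these data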;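 note: 0% = DMSO treated cells and 100% = gossypol at 36 µM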
LRH-1 inv ag = suppresses constitutive activity of human LRH-1; HEK293T StAR-luciferase reporter, LRH-1 transfected, 24 h; O00482; inhibition, % at 3.6 µM; 360,000 compounds, 0.13% hits;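 active = inhibition above the mean inhibition of all tested compounds plus 3 SD, cut at about 73% in these data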;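 note: 0% = DMSO wells and 100% = reporter-only cells lacking LRH-1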
SRC3 inh = inhibitors of human steroid receptor coactivator 3 (SRC3) | Q9Y6Q9 | HEK293 GAL4-SRC3 luciferase reporter, luminescence | inhibition, % at 3.6 µM | 360,000 compounds, 0.17% hits | AID 588352;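 active = inhibition above a per-campaign cutoff, the mean of all compounds plus 3 SD, cut at about 60% in these data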;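 note: 0% = DMSO-treated cells and 100% = gossypol-treated cells at 36 µM; higher means less SRC3-driven luciferase light from the GAL4 reporter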
Numbers without * were called inactive; / = not tested or not shown. Hits are enriched below; roughly 1.3% of the tested compounds scored in any of these assays.

SMILES	Gli-Sufu antag	NR2F2 inh	SRC2 inh	NCOA1 inh	LRH-1 inv ag	SRC3 inh
C[n+]1ccc(/C=C/c2ccc(Br)cc2)cc1	16	-12	-12	-2	-6	-4
Cc1ccc(C=Nn2c(-c3n[nH]c4c3CCC4)n[nH]c2=S)o1	/	-11	15	/	/	/
Cc1ccc(S(=O)(=O)Nc2cc(Cl)c(O)c3ncccc23)cc1	69*	1	-3	23	68	35
COC(=O)[C@]12C[C@H](CC(=O)NCc3cccs3)C(=O)N(Cc3ccco3)C1=C[C@H](C(C)C)O[C@@H]2C1CC1	/	12	1	/	/	/
OCC1OC(n2cnc3c(NCc4ccccc4O)ncnc32)C(O)C1O (stereo unspecified)	31	-21	-60	35	90*	62*
Oc1ccc(CN2CCC(Cc3ccccc3)CC2)c2cccnc12	67*	-3	10	/	/	/
CCCCCCCCN1C(=O)[C@@H](CC(=O)NCCC(C)C)C[C@@]2(C(=O)OC)C1=C[C@H](C(C)(C)C)O[C@@H]2C	/	-9	-43	/	/	/
Cc1ccc(O)c(N=Nc2nccs2)c1	17	-62	23	73*	83*	64*
CCN(CC)c1ccc(C(NC(=O)C(C)C)c2ccc3cccnc3c2O)cc1 (stereo unspecified)	/	-23	32	43	96*	50
CNc1ccc2ncc(-c3cccc(C(=O)N(C)C)c3)n2n1	/	19	56*	69*	14	58
CCCOC(=O)C[N+](C)(C)CCOC1CC2CCC1(C)C2(C)C (stereo unspecified)	42	4	8	8	7	1
CCC(=O)Nc1cc2nn(-c3ccc(C)cc3)nc2cc1C	40	46*	6	44	18	34
Cc1csc2ncnc(N3CCN(S(=O)(=O)c4cccc(C(F)(F)F)c4)CC3)c12	68*	-7	10	11	10	-2
O=C(Nc1cccc(S(=O)(=O)N2CCCC2)c1)c1ccco1	-1	-21	-2	10	9	-11
Cc1cc(C)c(S(=O)(=O)/N=C2/C=C(Sc3ncn[nH]3)C(=O)c3ccccc32)cc1C	1	62*	62*	36	64	71*
Cc1cc(C2=NNC(=NC3CCCCC3)SC2)c(C)n1-c1c(C)n(C)n(-c2ccccc2)c1=O	0	18	-5	11	10	1
CC[C@@H](CCCCCCCn1ccc2ccccc21)CCC(=O)N(c1ccccc1)c1ccccc1	/	7	12	/	/	/
CN=c1scc(-c2ccc(F)cc2)n1/N=C/c1ccc(O)c(O)c1	58*	22	11	-83	-145	-82
Cc1cc(NC(=O)CS(=O)(=O)c2cn(Cc3ccccc3Cl)c3ccccc23)no1	-3	28	10	16	20	-5
O=C(OCc1ccccc1)c1ccc(NCc2cc(O)ccc2O)cc1	11	56*	83*	-34	37	40
CCCN(CC(=O)Nc1ccccc1C)C(=O)CCl	-1	5	56*	49	39	56
Cc1nc(OCc2ccccc2)c2ccccc2n1	12	7	-14	9	7	2
O=[N+]([O-])c1cccc(C2=Nn3c(nnc3-c3ccccc3)SC2)c1	/	-6	4	/	/	/
O=C1[C@@H](CCc2ccccc2)[C@@H]2c3ccccc3C=NN2[C@@H]2c3ccccc3C=NN12	/	-3	-17	/	/	/
COc1ccc(CCNC(=O)c2nnn(-c3ccc4c(c3)OCCO4)c2N)cc1OC	49	93*	55*	58	48	58
SMILES	Gli-Sufu antag	NR2F2 inh	SRC2 inh	NCOA1 inh	LRH-1 inv ag	SRC3 inh
CCOc1ccc2c(c1)C(C)=CC(C)(C)N2S(=O)(=O)c1ccc(NC(C)=O)cc1	65*	-68	22	14	38	27
COc1ccc2nc(NC(=O)CSc3nnnn3C3CCCCC3)sc2c1	4	10	-11	-14	12	-12
O=C(c1ccc(F)cc1Cl)N1CCCC(c2nc(-c3cccs3)no2)C1 (stereo unspecified)	/	-3	0	/	/	/
Nc1nc(N)nc(-c2cc(O)ccc2O)n1	-19	25	39	71*	54	59
O=C(/C=C/c1ccc(Cl)cc1)NC(=S)Nc1ccc(NC(=O)c2ccco2)cc1	5	13	-45	68*	1	52
COC(=O)[C@H](C(C)C)N1Cc2nnn(CC3CCCCC3)c2-c2cc(F)ccc2S1(=O)=O	/	6	-2	/	/	/
CCCCC(CC)CN=C(N)NC(N)=NCCCCCCN=C(N)NC(N)=NCC(CC)CCCC (stereo unspecified)	67*	/	/	-21	66	10
O=C(O)C1CCCN1c1nc(-c2ccc(Cl)c(Cl)c2)cc(C(F)(F)F)n1 (stereo unspecified)	12	26	-16	53	92*	72*
NC1=NC[C@H](Cc2ccccc2)N1CCCCC1CCCCC1	58*	-14	2	-9	2	6
CCOC(=O)c1ccc(N=Cc2cnc(N)nc2N)cc1	-20	1	-8	-2	88*	2
O=C(Nc1c(-c2ccc(F)cc2)nc2ncccn12)C1CC1	/	4	-11	/	/	/
C=CCOc1ccc(CN(C)c2ccc(S(=O)(=O)N3CCN(C)CC3)cc2[N+](=O)[O-])cc1	14	1	-4	-8	13	7
CC(C)(C)c1ccc(-c2cc(N)n[nH]2)cc1	7	2	55*	14	-29	14
CC(C)C(=O)N1CCC(Oc2cccnc2)CC1	/	17	-16	/	/	/
CN(Cc1ccccc1)C1=CC(=[N+]2CCCCC2)CC(C)(C)C1	85*	75*	-2	61*	84*	72*
O=C(CN(C(=O)CCC(=O)Nc1nccs1)c1cccc(F)c1)NCC1CCCO1 (stereo unspecified)	7	-1	11	-11	1	1
Cc1ccc(CN2CCN(Cc3ccc(-n4cccn4)cc3)CC2CCO)cc1 (stereo unspecified)	26	7	13	-2	2	20
COc1ccc(Br)cc1CSC(=N)N	14	9	22	8	9	10
CN(Cc1cn(CC2CCCCC2)nn1)S(=O)(=O)c1ccccc1Br	/	7	7	/	/	/
O=C(Nc1cccc2c1CCCC2)c1cc([N+](=O)[O-])ccc1Cl	1	17	58*	28	18	22
O=C(/C=C/c1ccco1)Nc1nc(-c2ccc(F)c(F)c2)cs1	58*	/	/	/	/	/
CCCCCCN1C=CC(=C2C(=O)c3ccccc3C2=O)C=C1	1	-24	-14	-62	-68	-1
COc1ccc(C2CC(=O)C(c3ccc(C)cc3)=CN2Cc2ccccc2)cc1 (stereo unspecified)	/	-1	-11	/	/	/
CCOc1ccc(-n2c(C)c(C(C)=O)c3cc(O)ccc32)cc1	-7	9	4	61*	4	56
O=C1c2cccc(O)c2C(=O)c2c(O)cc(CO)cc21	1	/	/	/	/	/

Screening results as filed in PubChem.
